Results taken from PubChem BioAssay (Tox21).
Records with an inconclusive call do not appear. A call without a number means that no potency is given here. A number with no mark means an inactive call. Active and inactive are the calls of the source. Calls come from the whole dose curve.
Potency is the fitted concentration of half-maximal effect.

Test: qHTS assay for small molecules that induce genotoxicity in human embryonic kidney cells expressing luciferase-tagged ATAD5 - cell viability (AID 651634); note: nearly all actives have a fitted effect of over 25% in size
Settings: HEK293T ATAD5-luc cells viability, CellTiter-Fluor, 15.5 h; series mostly up to 83.3 µM
Text: National Center for Advancing Translational Sciences [NCATS]
NIH Chemical Genomics Center [NCGC]
U.S. Environmental Protection Agency [EPA]
National Institutes of Environmental Health Sciences [NIEHS]
National Toxicology Program [NTP]
U.S. Food and Drug Administration [FDA]
Enhanced Level of Genome Instability Gene 1 (ELG1; human ATAD5) protein levels increase in response to various types of DNA damage. Using a luciferase reporter-gene tagged with ElG1, a cell-based assay [developed by Kyungjae Myung, NHGRI, NIH] was used to measure the induction of ATAD5 in human embryonic kidney cells (HEK293T). So, increase in luciferase activity can be used to identify the compounds that cause genetic stress. In addition to genotoxicity, these cells were also used to test for cytotoxicity by measuring the protease activity within live cells.
Tox21 Assay Protocol Summary:
For cytotoxicity screening, 2,000 cells in 5 uL/well were dispensed into white, solid-bottom 1536-well plates using a Multidrop Combi (Thermo Scientific) dispenser. Following transfer of 23 nL compound or DMSO vehicle by a pin tool, the plates were incubated 15.5 hr at 37C and 5% CO2. 1 ul CellTiter-Fluor reagent (Promega, Madison, WI) was then added to each plate and following 30 min incubation at 37C, fluorescence intensity was quantified on a ViewLux CCD-based plate reader.
In the case of `N#Cc1sc2c(=O)c3ccccc3c(=O)c=2sc1C#N`, the Potency is reported as “inactive”. With `N#CC(C#N)=NNc1cccc(Cl)c1` the Potency was 7.7 µM (active). For `COC(=O)c1ccccc1S(=O)(=O)NC(=O)Nc1nc(C)nc(OC)n1`, the Potency was “inactive”. For `CC(C)(C)c1ccc(OP(=O)(Oc2ccccc2)Oc2ccccc2)cc1`, the Potency was “inactive”. With `CNN` the Potency was “inactive”. For `COCCC#N`, the Potency was “inactive”. In the case of `[Cl-].[Cl-].[Sn+2]`, the Potency is reported as “inactive”. For `CSC(=O)c1c(C(F)F)nc(C(F)(F)F)c(C(=O)SC)c1CC(C)C`, the Potency was “inactive”. For `CCCCCCCc1ccc(O)cc1`, the Potency was “inactive”. For `CCC1COC(Cn2cncn2)(c2ccc(Cl)cc2Cl)O1` (stereo not given), the Potency was “inactive”. For `Cc1ccc2cc3c(ccc4ccccc43)c3c2c1CC3`, the Potency was “inactive”. In the case of `CC(C)N(C(=O)SC/C(Cl)=C/Cl)C(C)C`, the Potency is reported as 48.9 µM (active). With `Oc1cc(Cl)c(Cl)c(Cl)c1Cl` the Potency was “inactive”. With `CC(C)C(Br)C(=O)NC(N)=O` (stereo not given) the Potency was “inactive”. In the case of `ClC(Cl)C(Cl)(Cl)Cl`, the Potency is reported as “inactive”. With `[C-]1=CC=CC1.[Cl][Zr+2][Cl].c1cc[cH-]c1` the Potency was “inactive”. With `CCOP(=S)(NC(C)C)Oc1ccccc1C(=O)OC(C)C` (stereo not given) the Potency was “inactive”. For `O=C(NC(=O)c1ccccc1Cl)Nc1ccc(OC(F)(F)F)cc1`, the Potency was “inactive”. With `COC(=O)C(C)N(C(=O)c1ccco1)c1c(C)cccc1C` (stereo not given) the Potency was “inactive”. With `Oc1ccc(Cl)c(Cl)c1` the Potency was “inactive”. With `Nc1c(Cl)c(Cl)c(Cl)c(Cl)c1Cl` the Potency was “inactive”. With `O.O.O.O=C([O-])[C@H]([O-])[C@@H]([O-])C(=O)[O-].O=C([O-])[C@H]([O-])[C@@H]([O-])C(=O)[O-].[K+].[K+].[Sb+3].[Sb+3]` the Potency was “inactive”. With `c1csc(-c2ccc(-c3cccs3)s2)c1` the Potency was “inactive”. In the case of `O=c1[nH]c(Cl)c(Cl)cc1Cl`, the Potency is reported as “inactive”. With `Clc1c(Cl)c(Cl)c(Cl)c(Cl)c1Cl` the activity, negative = cytotoxicity was 8.7% [at 8.08 µM]. With `CCOP(=S)(OCC)SC(CCl)N1C(=O)c2ccccc2C1=O` (stereo not given) the Potency was “inactive”. For `Cc1cnc2c(C(=O)O)c(Cl)ccc2c1`, the Potency was “inactive”. For `CCN(CC)C(=S)S`, the Potency was “inactive”. With `Oc1cc(Cl)cc(Cl)c1` the Potency was “inactive”. In the case of `Nc1ccc(N=Nc2ccccc2)cc1`, the Potency is reported as 41.6 µM (active). With `CC(C)NCC(O)c1ccccc1Cl` (stereo not given) the Potency was “inactive”. In the case of `CCN(CC)Cc1nccn1-c1ccc([N+](=O)[O-])cc1C(=O)c1ccccc1Cl`, the Potency is reported as “inactive”. In the case of `Cc1cccc(Cc2cnc[nH]2)c1C`, the Potency is reported as “inactive”. In the case of `C=CC(=C)C`, the Potency is reported as “inactive”. In the case of `CC(Cl)CCl` (stereo not given), the Potency is reported as “inactive”. For `CCCCC(CC)COC(=O)OOC(C)(C)C` (stereo not given), the Potency was “inactive”. In the case of `CN1C(=O)[C@@H](NC(=O)c2cc3ccccc3[nH]2)N=C(c2ccccc2)c2ccccc21`, the Potency is reported as “inactive”. In the case of `CC[C@]1(O)CC[C@H]2[C@@H]3CCC4=CCCC[C@@H]4[C@H]3CC[C@@]21C`, the Potency is reported as 10.6 µM (active). With `CN/C(=N\[N+](=O)[O-])NCc1cnc(Cl)s1` the Potency was “inactive”. With `C=CCOC(=O)c1ccccc1N` the Potency was “inactive”.
